# Source: PubChem BioAssay (several laboratories)
# AMPAR-TARP mod: GluA2-stargazin AMPA receptor complex modulation | O88602+P19491 | HEK293 GluA2+stargazin, membrane potential dye (FDSS), glutamate EC50; hits were called plate by plate, in both directions | calls only at 30 µM | 40,000 compounds, 3.5% hits | AID 1259245;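 active = any of four per-well response measures lying three or more SD from its plate-wide compound average, in either direction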
# GIRK2 activator: Activators of human GIRK2-containing channels. P48051. HEK293 GIRK2/NPY4 cells, thallium flux fluorescence. activation (% efficacy), % for hits at 37.5 µM. 34,000 tested, under 10 active. AID 1259324;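 active = primary screen hit, no activity in plain HEK293 cells, and in GIRK2-only cells above 5% efficacy rising with concentration; inactive = the rest, including fluorescent compounds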;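 note: efficacy is normalized control-subtracted fluorescence 15 s after thallium addition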
# Target sequence (P48051 whole entry, looked up): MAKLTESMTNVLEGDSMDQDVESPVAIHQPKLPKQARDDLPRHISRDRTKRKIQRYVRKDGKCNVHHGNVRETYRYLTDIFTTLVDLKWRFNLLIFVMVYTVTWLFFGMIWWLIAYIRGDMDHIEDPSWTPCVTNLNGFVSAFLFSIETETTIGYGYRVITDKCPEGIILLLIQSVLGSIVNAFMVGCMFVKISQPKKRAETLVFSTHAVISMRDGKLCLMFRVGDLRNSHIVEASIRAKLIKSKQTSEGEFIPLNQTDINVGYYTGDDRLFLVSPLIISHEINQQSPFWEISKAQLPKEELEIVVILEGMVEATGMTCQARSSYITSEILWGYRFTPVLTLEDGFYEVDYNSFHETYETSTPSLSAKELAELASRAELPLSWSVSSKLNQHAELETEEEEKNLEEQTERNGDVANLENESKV
# * hit, by the source's call; i = inactive; x = no result given; + = active, no number. Shown is part of a subset that was picked to be rich in hits.
SMILES,AMPAR-TARP mod,GIRK2 activator
Cc1cc(NCCN2CCOCC2)n2nc(C)c(-c3ccccc3Cl)c2n1,i,i
O=C(c1cc2ccccc2o1)N1CCC(CNS(=O)(=O)C2CC2)CC1,i,i
CC(C)S(=O)(=O)c1ccc(C(=O)Nc2sc3c(c2C(N)=O)CCCC3)cc1,i,i
O=S(=O)(NCC(O)c1ccc(C(F)(F)F)cc1)c1ccc2c(c1)CCCC2 (stereo not drawn),i,i
CC(O)(CNC(=O)c1cc(Cl)ccc1Cl)c1ccc2c(c1)OCO2 (stereo not drawn),i,i
O=S(=O)(NCC(O)(c1ccco1)C1CC1)c1ccc2c(c1)OCCO2 (stereo not drawn),i,i
Cc1ccc(COc2ccccc2-n2c(C)cn3c4c(=O)n(C)c(=O)n(C)c4nc23)cc1,i,x
COc1nn(C)cc1C(=O)Nc1ccc2c(c1)N(C(=O)c1ccco1)CC2,+,i
Cc1cnc2c(c1SCC(=O)N1CCN(c3ccccc3)CC1)c(=O)n(C)c(=O)n2C,+,i
Cc1nc2c(c(=O)c3ccccc3n2C)c(=O)n1C1CCCCCC1,+,x
COc1ccc2nc(N(CCN3CCOCC3)C(=O)c3ccc([N+](=O)[O-])cc3)sc2c1,i,x
O=[N+]([O-])c1ccc(C2=NCCN2)cc1,+,x
O=C(c1ccccc1)N1N=C(c2ccc(F)cc2)CC1c1ccc2nccnc2c1 (stereo not drawn),x,i
Cc1cc(C(=O)Nc2cccc(N3CCCC3=O)c2)ccc1[N+](=O)[O-],+,i
CCc1nc(SCC(=O)NCCc2ccccc2)n[nH]1,i,x
C=CCN1CC(c2nc3ccccc3n2Cc2ccc(Cl)c(Cl)c2)CC1=O (stereo not drawn),i,x
Cc1cc(C)c(NC(=O)Cc2csc(Nc3ccc(F)cc3)n2)c(C)c1,i,i
CCOc1ccccc1NC(=O)Cn1c(C)cc(C)c(-c2nc(-c3ccc(Cl)cc3)no2)c1=O,+,x
CCOc1ccc2c(c1)sc(=NC(=O)c1ccc(S(=O)(=O)C(C)C)cc1)n2CCOC,+,i
Fc1ccc(-c2noc(Cc3nc(-c4cccs4)cs3)n2)cc1,i,i
CC1CCN(CC(O)COCCOc2ccc(C(C)C)cc2)CC1 (stereo not drawn),x,i
COc1ccc(S(=O)(=O)N2CCCc3cc(NC(C)=O)ccc32)cc1,i,x
O=C(CCc1csc(NC(=O)c2ccc(F)cc2)n1)NCC1CCCCC1,i,i
Cc1cc(C(=O)Nc2nnc(-c3cc(C)n(C)n3)o2)nn1C,+,i
COc1ccc(C(CNC(=O)c2ccccc2Br)N2CCOCC2)cc1 (stereo not drawn),+,i
SMILES,AMPAR-TARP mod,GIRK2 activator
CCOC(CNC(=O)C(=O)Nc1ccc(N2CCCCS2(=O)=O)cc1)OCC,+,x
CCOc1cc(/C=C/c2ccc3cccc(O)c3n2)ccc1OC,+,x
COc1ccc(C)cc1S(=O)(=O)Nc1ccc2c(c1)N(C(=O)C(C)(C)C)CC2,i,i
N#C/C(=C\c1ccc(O)cc1)c1nc2ccccc2s1,i,x
CCCN1C(=O)NC2(CCN(C(=O)c3ccc(-c4ccccc4)cc3)CC2)C1=O,i,i
COc1nn(C)cc1-c1nnc(SCC(=O)Nc2ccccc2C(F)(F)F)n1C,i,i
COc1ccc(NC(=O)Cn2c(C)cc(C)c(-c3nc(-c4ccc(Cl)cc4)no3)c2=O)cc1,i,x
Cc1nn(C2CCS(=O)(=O)C2)c2nc(-c3ccco3)cc(C(=O)NCc3c(F)cccc3F)c12 (stereo not drawn),i,i
Cc1nc(NCCNC(=O)Nc2ccc(C)c(F)c2)cc(-n2cccn2)n1,i,i
Cc1ccc(S(=O)(=O)c2nc(-c3ccccc3C)oc2N2CCC(C(N)=O)CC2)cc1,i,i
Cn1c(=O)[nH]c(=O)c2c1nc(N1CCOCC1)n2CCCn1c(N2CCOCC2)nc2c1c(=O)[nH]c(=O)n2C,i,x
Cc1cc(N(C)C)nc(NCCNC(=O)Nc2cccc(C(F)(F)F)c2)n1,+,i
Cc1ccc(C)c(N2CCN(C(=O)c3ccc(Cn4c(=O)[nH]c5ccccc5c4=O)cc3)CC2)c1,+,i
CCCc1cc(NCC2CCCO2)n2c(nc3ccccc32)c1C#N (stereo not drawn),+,i
O=C(NC1CCCCCC1)c1n[nH]c2ccccc12,i,x
COc1ccc(-c2csc(CN3CCN(C(=O)c4ccc(F)cc4F)CC3)n2)cc1,i,x
CN(C)C(CNC(=O)C(=O)NC1CC1)c1ccc(F)cc1 (stereo not drawn),i,i
COc1ccc(OC)c(-c2ccc(=O)n(CCNC(=O)Nc3cc(C)cc(C)c3)n2)c1,+,i
COc1ccc(S(=O)(=O)/N=C2/C=C(Nc3cccc(C)c3)C(=O)c3ccccc32)cc1,+,x
Cn1c(=O)c2cc(C(=O)NCCC(c3ccccc3)c3ccccc3)sc2n(C)c1=O,i,i
Cc1cnn(C)c1C(=O)Nc1nnc(-c2ccnn2C)o1,i,i
N#C/C(=C\c1ccccc1)c1nc2ccccc2s1,i,x
c1ccn2cc(C34CC5CC(CC(C5)C3)C4)nc2c1,+,x
COc1cc(C)ccc1OCC(=O)N1CCN(c2ccc3nnc(C)n3n2)CC1,+,i
CN1CCN(NC(=O)C(=O)Nc2ccc3c(c2)OCCO3)CC1,+,x
SMILES,AMPAR-TARP mod,GIRK2 activator
COc1ccc(S(=O)(=O)N2CCN(c3ccc(N4CCCC4)nn3)CC2)cc1Cl,i,i
CCOC(CNC(=O)C(=O)Nc1ccc(N2CCCS2(=O)=O)cc1)OCC,i,x
COc1ccc(S(=O)(=O)NCC2CCN(C3CCCC3)CC2)cc1OC,i,i
CCCOc1ccc(N2CCN(C(=O)c3ccc(OC(C)C)cc3)CC2)nn1,i,i
CCN(CC)C(=O)Cn1cc(C(=O)C(=O)N2CCN(Cc3ccccc3)CC2)c2ccccc21,i,x
Cc1ccccc1C(=O)Nc1nonc1-c1ccccc1,i,i
O=C(Cc1cc(-c2ccc3c(c2)OCCO3)on1)NCc1cccs1,+,i
O=C1NC(=O)C2(CCN(C(=O)c3ccc(-c4ccccc4)cc3)CC2)N1,i,i
Cc1nn(-c2ccc(F)cc2)c2ncc(C(=O)NCCCn3ccnc3)c(Cl)c12,+,x
COc1cc(CN2CCC(c3nnc(C)s3)CC2)cc(OC)c1,i,i
COc1ccc(S(=O)(=O)NCCC(=O)O)cc1N(C)S(=O)(=O)c1ccc(C)cc1,i,x
O=C(CC1SC(=O)N(Cc2ccccc2)C1=O)Nc1ccc([N+](=O)[O-])cc1 (stereo not drawn),+,i
OC(COc1ccc2cc(Br)ccc2c1)Cn1cnc2ccccc21 (stereo not drawn),i,x
CN(Cc1ccccc1)S(=O)(=O)c1ccc(-c2nc(C#N)c(NC3CC3)o2)cc1,i,i
Cc1ccc(=O)n(CCNC(=O)CCc2c(C)noc2C)n1,i,i
COc1cc(OC)cc(C(=O)Nc2nnc(-c3ccc(C)cc3C)o2)c1,+,x
COc1ccc(S(=O)(=O)NCC(O)c2ccsc2)c(C)c1 (stereo not drawn),i,i
COc1ccccc1NC(=O)C(C)Sc1nnnn1-c1ccc(Cl)cc1 (stereo not drawn),i,x
Cc1nn(C2CCS(=O)(=O)C2)c2nc(-c3ccco3)cc(C(=O)NCCc3ccc(F)cc3)c12 (stereo not drawn),+,i
CCN(CC)C(=O)CCCCCn1c(=S)[nH]c2ccccc2c1=O,+,x
